Consider six compounds from PubChem BioAssay (Tox21).

A short description of assay [1]: qHTS assay to identify small molecule antagonists of the glucocorticoid receptor (GR) signaling pathway - cell viability counter screen (AID 720693). Note: nearly all actives have a fitted effect of over 55% in size. Note: potency is the fitted concentration of half-maximal effect. In general terms: qHTS replaces the single test concentration by a dilution series.
Assay [2] is described as follows: qHTS assay for identifying genotoxic compounds that show differential cytotoxicity against isogenic chicken DT40 cell lines with known DNA damage response pathways - wild type cell line (AID 743012). Note: nearly all actives have a fitted effect of over 60% in size. Note: potency is the fitted concentration of half-maximal effect. The method, boiled down: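 Luminescent ATP viability signal (CellTiter-Glo, 30 min RT) recorded after wild type DT40 cells were incubated with compounds for 40 h at 37 C/5% CO2.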

Assay [3] in a line: qHTS assay for identifying genotoxic compounds that show differential cytotoxicity against isogenic chicken DT40 cell lines with known DNA damage response pathways - Rev3 mutant cell line (AID 743014). Note: nearly all actives have a fitted effect of over 55% in size. Note: potency is the fitted concentration of half-maximal effect.
Assay [4] in a line: qHTS assay for identifying genotoxic compounds that show differential cytotoxicity against isogenic chicken DT40 cell lines with known DNA damage response pathways - Rad54/Ku70 mutant cell line (AID 743015). Note: nearly all actives have a fitted effect of over 60% in size. Note: potency is the fitted concentration of half-maximal effect.
Assay [5] is described as follows: qHTS assay to identify small molecule antagonists of the androgen receptor (AR) signaling pathway - cell viability counter screen (AID 743033; note: nearly all actives have a fitted effect of over 45% in size; note: potency is the fitted concentration of half-maximal effect).
The target in assay [6] is Androgen receptor (Homo sapiens) (UniProt P10275). The assay is described as follows: qHTS assay to identify small molecule antagonists of the androgen receptor (AR) signaling pathway (AID 743035; active = well fitted inhibition curve with a large enough effect in the signal ratio in the repeat runs, not every such curve was filed as active; inconclusive = weak or mixed curves, or effect the other way; inactive = no such curve, though single readings can be large or run the other way; the % refers to the signal ratio; note: potency is the fitted concentration of half-maximal effect). The gist of the method:
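Quantitative HTS of the Tox21 10K library used HEK293 AR-UAS-bla cells stimulated with R1881 alongside compound for 16 h at 37C, followed by beta-lactamase FRET detection (LiveBLAzer B/G, 2 h, RT).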

For assay [7] the target is unchanged. The assay is described as follows: qHTS assay to identify small molecule agonists of the androgen receptor (AR) signaling pathway using the MDA cell line (AID 743040; note: nearly all actives have a fitted effect of over 20% in size). The gist of the method:
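Luciferase read-out, ONE-Glo, 30 min RT. Cells: MDA-kb2 AR-luc, MMTV promoter with AR and GR response elements. Compound exposure 16 h, 37C, 0% CO2, after 5 h pre-incubation. qHTS agonist mode.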

The nature of assay [8]: qHTS assay to identify small molecule antagonists of the androgen receptor (AR) signaling pathway using the MDA cell line - cell viability counter screen (AID 743041; note: nearly all actives have a fitted effect of over 45% in size; note: potency is the fitted concentration of half-maximal effect). The method, boiled down:
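Cytotoxicity counter screen: MDA-kb2 AR-luc cells, compound + R1881, 16 h, 37C, 0% CO2; CellTiter-Fluor added at 15.5 h, fluorescence read after 30 min.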

For assay [9], the target named is Androgen receptor (Homo sapiens) (UniProt P10275). The assay is described as follows: qHTS assay to identify small molecule antagonists of the androgen receptor (AR) signaling pathway using the MDA cell line (AID 743042; note: nearly all actives have a fitted effect of over 55% in size; note: potency is the fitted concentration of half-maximal effect). The gist of the method:
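MDA-kb2 breast carcinoma cells carrying MMTV-luciferase (AR/GR responsive) were co-treated with compounds and the agonist R1881 for 16 h at 37C. Inhibition read as ONE-Glo luminescence; CellTiter-Fluor fluorescence measured in parallel for cytotoxicity.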

Assay [10] in a line: qHTS assay to identify small molecule antagonists of the thyroid receptor (TR) signaling pathway - cell viability counter screen (AID 743064). Note: nearly all actives have a fitted effect of over 50% in size. Note: potency is the fitted concentration of half-maximal effect. The method, boiled down: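 GH3.TRE-Luc rat pituitary cells carrying a TRE-luciferase reporter were treated with compound plus 1 nM T3 (final) for 23.5 h at 37 °C. Viability was then read in the same wells by CellTiter-Fluor fluorescence after a further 30 min.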

Assay [11] is described as follows: qHTS assay to identify small molecule antagonists of the estrogen receptor alpha (ER-alpha) signaling pathway using the BG1 cell line - cell viability counter screen (AID 743081).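 Note: compound given together with 17beta-estradiol as the ER stimulus; nearly all actives have a fitted effect of over 45% in size.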 Note: potency is the fitted concentration of half-maximal effect.
The next assay deals with Aromatase (Homo sapiens) (UniProt P11511). The assay is described as follows: qHTS assay to identify aromatase inhibitors (AID 743083). Note: nearly all actives have a fitted effect of over 55% in size. Note: potency is the fitted concentration of half-maximal effect.
Aromatase (Homo sapiens), sequence (P11511 whole entry, looked up): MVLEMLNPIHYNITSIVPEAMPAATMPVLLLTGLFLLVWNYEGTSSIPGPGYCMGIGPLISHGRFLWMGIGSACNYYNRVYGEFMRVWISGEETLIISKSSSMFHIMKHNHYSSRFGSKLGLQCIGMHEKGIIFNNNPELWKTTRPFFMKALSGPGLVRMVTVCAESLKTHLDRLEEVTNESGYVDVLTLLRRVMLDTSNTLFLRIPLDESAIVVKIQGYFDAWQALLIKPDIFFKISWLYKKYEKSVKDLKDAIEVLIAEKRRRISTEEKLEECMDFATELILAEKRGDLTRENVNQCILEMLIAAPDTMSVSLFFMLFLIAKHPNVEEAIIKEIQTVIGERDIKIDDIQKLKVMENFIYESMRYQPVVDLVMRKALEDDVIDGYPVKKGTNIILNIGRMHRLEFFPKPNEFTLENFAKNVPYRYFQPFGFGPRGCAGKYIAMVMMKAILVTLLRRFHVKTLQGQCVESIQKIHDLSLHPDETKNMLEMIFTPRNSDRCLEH
A short description of assay [12]: qHTS assay to identify small molecule antagonists of the thyroid receptor (TR) signaling pathway (AID 743065). Note: nearly all actives have a fitted effect of over 55% in size. Note: potency is the fitted concentration of half-maximal effect. The gist of the method: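 GH3.TRE-Luc rat pituitary cells (two TREs driving luciferase) were dosed with compound, then stimulated with 1 nM T3 (final) for 23.5 h at 37 C. ONE-Glo luminescence was the read-out, with CellTiter-Fluor fluorescence as the cytotoxicity counter-screen.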

Assay [13] concerns the target Estrogen receptor (Homo sapiens) (UniProt P03372). The assay is described as follows: qHTS assay to identify small molecule antagonists of the estrogen receptor alpha (ER-alpha) signaling pathway (AID 743069; active = well fitted curve in the direction sought with a large enough effect in the signal ratio in the repeat runs, not every such curve was filed as active; inconclusive = weak or mixed curves, or effect the other way; inactive = no such curve, though single readings can be large or run the other way; the % refers to the signal ratio; note: potency is the fitted concentration of half-maximal effect). The method, boiled down:
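Beta-lactamase FRET fluorescence is read after 2 hr at room temperature with LiveBLAzer B/G substrate. Before that, ER-alpha-bla HEK293 cells sit 4 hr after plating, then receive compound plus 17beta-estradiol and incubate 18 hr at 37C.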

Assay [14] is described as follows: qHTS assay to identify small molecule antagonists of the estrogen receptor alpha (ER-alpha) signaling pathway - cell viability counter screen (AID 743074; calls by dose curve;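 note: HEK293 cells carrying ER-alpha-UAS-bla reporter stimulated with 17beta-estradiol; nearly all actives have a fitted effect of over 45% in size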; note: potency is the fitted concentration of half-maximal effect).
Assay [15] deals with Estrogen receptor (Homo sapiens) (UniProt P03372). Kind of assay: qHTS assay to identify small molecule agonists of the estrogen receptor alpha (ER-alpha) signaling pathway (AID 743075; calls by dose curve; note: potency is the fitted concentration of half-maximal effect). The following applies: HEK293 ER-alpha-UAS-bla, beta-lactamase FRET ratio, 18 h; activation: at 70.1 µM (top of the series).
Estrogen receptor (Homo sapiens), sequence (P03372 whole entry, looked up): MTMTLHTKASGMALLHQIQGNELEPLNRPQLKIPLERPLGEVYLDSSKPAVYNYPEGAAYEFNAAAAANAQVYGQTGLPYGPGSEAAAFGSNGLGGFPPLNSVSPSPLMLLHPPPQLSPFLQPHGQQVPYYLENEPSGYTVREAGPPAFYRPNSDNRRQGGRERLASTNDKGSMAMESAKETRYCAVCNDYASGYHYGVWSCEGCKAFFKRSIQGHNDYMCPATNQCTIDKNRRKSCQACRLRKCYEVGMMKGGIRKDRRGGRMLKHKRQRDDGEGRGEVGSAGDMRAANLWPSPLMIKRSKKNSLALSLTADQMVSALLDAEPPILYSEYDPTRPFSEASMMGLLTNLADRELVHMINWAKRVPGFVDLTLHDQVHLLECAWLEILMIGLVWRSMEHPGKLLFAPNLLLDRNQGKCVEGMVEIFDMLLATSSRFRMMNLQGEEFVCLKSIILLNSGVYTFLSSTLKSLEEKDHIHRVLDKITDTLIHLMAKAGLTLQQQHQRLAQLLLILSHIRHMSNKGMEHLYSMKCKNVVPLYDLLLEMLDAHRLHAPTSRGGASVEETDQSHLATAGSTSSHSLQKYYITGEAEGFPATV
The target is the same in assay [16]. Kind of assay: qHTS assay to identify small molecule agonists of the estrogen receptor alpha (ER-alpha) signaling pathway using the BG1 cell line (AID 743079). Note: nearly all actives have a fitted effect of over 20% in size. To be noted: BG1Luc4E2 cells, ERE-luciferase agonist, 22 h; at 70.3 µM (top of the series).
Assay [17] can be described thus: qHTS assay to identify small molecule antagonists of the estrogen receptor alpha (ER-alpha) signaling pathway using the BG1 cell line (AID 743080; calls by dose curve;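 note: BG1 cells stimulated with 17beta-estradiol alongside compound; nearly all actives have a fitted effect of over 25% in size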). The method, boiled down:
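Luciferase inhibition measured with ONE-Glo after 30 min at RT in BG1Luc4E2 cells given test compounds and 17beta-estradiol for 21.5 h at 37 C; CellTiter-Fluor viability read in the same wells beforehand.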

Assay [18] deals with thyroid hormone receptor (rat, GH3 cells). Kind of assay: qHTS assay to identify small molecule agonists of the thyroid receptor (TR) signaling pathway (AID 743066; calls by dose curve).
Assay [19] deals with Androgen receptor (Homo sapiens) (UniProt P10275). The assay is described as follows: qHTS assay to identify small molecule agonists of the androgen receptor (AR) signaling pathway (AID 743036; active = well fitted activation curve with a large enough effect in the signal ratio in the repeat runs, with a control signal flat, not every such curve was filed as active; inconclusive = weak or mixed curves, or effect the other way; inactive = no such curve, though single readings can be large or run the other way; the % refers to the signal ratio). The gist of the method: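 HEK293 cells stably carrying a UAS-driven beta-lactamase reporter (GeneBLAzer AR-UAS-bla-GripTite) were plated at 2,000 cells/well, rested 4 h at 37C, then exposed to compounds in DMSO for 16 h. LiveBLAzer B/G FRET substrate was added for 2 h at room temperature; fluorescence read.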
Androgen receptor (Homo sapiens), sequence (P10275 whole entry, looked up): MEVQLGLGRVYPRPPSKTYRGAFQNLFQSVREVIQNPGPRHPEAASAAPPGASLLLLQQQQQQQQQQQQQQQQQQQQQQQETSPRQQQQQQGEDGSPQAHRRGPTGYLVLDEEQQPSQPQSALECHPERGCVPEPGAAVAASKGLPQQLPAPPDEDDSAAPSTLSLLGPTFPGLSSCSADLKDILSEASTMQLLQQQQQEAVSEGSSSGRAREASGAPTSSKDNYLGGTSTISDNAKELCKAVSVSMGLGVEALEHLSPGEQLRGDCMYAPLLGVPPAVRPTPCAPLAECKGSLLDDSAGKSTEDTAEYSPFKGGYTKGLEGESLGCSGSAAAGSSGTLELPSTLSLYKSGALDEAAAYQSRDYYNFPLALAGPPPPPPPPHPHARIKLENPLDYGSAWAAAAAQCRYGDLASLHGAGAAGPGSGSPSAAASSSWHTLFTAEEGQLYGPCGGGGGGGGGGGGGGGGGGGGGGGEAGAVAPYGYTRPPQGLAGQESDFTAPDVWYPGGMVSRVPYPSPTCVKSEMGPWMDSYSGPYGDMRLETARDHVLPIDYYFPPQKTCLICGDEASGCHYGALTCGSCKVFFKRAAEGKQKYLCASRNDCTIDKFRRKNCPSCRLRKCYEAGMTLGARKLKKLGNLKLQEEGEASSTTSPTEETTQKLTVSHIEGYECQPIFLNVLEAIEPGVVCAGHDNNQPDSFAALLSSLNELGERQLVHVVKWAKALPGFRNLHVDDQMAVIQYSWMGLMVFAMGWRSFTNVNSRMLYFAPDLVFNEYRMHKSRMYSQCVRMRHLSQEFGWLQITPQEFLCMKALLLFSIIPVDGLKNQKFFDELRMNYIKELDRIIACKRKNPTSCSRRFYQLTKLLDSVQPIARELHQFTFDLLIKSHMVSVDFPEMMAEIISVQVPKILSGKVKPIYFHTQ

Values joined by “and” are separate entries in the source; they are usually repeats but may differ in a detail not shown here. Equal entries are not always repeated. A number with no mark means an inactive call. Active and inactive are the calls of the source. Unless noted, calls come from the whole dose curve; as a rule, active = well fitted curve in the direction sought with a large enough effect in the repeat runs; inconclusive = weak or mixed curves; inactive = no such curve, though single readings can be large; an effect the other way counts as inactive or inconclusive.
% is set by controls: 0 for no effect and ±100 for the full control effect.

As to `CCCCCCCCCCCCCC[P+](CCCC)(CCCC)CCCC` (tested in a mixture with another compound), the Potency in [1] is 8.76 µM (active); in assay [2], 0.388 µM (active); in [3] it was 0.218 µM (active); in assay [4] it was 0.218 µM (active); in [5], 0.983 µM (active); in assay [6], 1.75 µM (active). In addition, the Potency in assay [8] is 5.48 µM (active); in assay [9] it was 3.46 µM (active); in assay [10], 4.35 µM (active); in assay [11], 15.4 µM (active); in the assay with Aromatase (Homo sapiens), 4.35 µM (active). Further, the Potency entry in assay [7] was “inactive”.

Regarding `O=S1(=O)CC(Cl)(Cl)C(Cl)(Cl)C1`, the Potency in assay [1] is 9.77 µM (active); in assay [2] it was 0.122 µM (active); in [3], 0.172 µM (active); in [4] it was 0.154 µM (active); in [5], 4.36 µM (active); in assay [8], 13.7 µM (active). For the same compound, the Potency in [9] was 2.17 µM (active); in [10], 1.93 µM (active); in [12], 1.37 µM (active); in [13], 21.9 µM [inconclusive] (active); in [14], 49 µM (active); in assay [15] it was 12.3 µM [inconclusive] (active). Further, the Potency is 30.6 µM (active) in assay [11] and 1.93 µM (active) with Aromatase (Homo sapiens). For the same compound, in assay [7], the Potency entry was “inactive”.

As to `OCCN1CCN(CC/C=C2/c3ccccc3Sc3ccc(C(F)(F)F)cc32)CC1`, the Potency result in assay [1], in assay [7], in assay [13], in [15], in assay [17] and in assay [11] was “inactive” each time. For the same compound, the Potency entry with Aromatase (Homo sapiens) was “inactive”. Besides, the Potency in assay [2] is 9.44 µM (active); in [3] it was 13.3 µM (active); in assay [4], 11.9 µM (active); in assay [5], 19 µM (active); in assay [10], 15 µM (active); in [12], 11.9 µM (active). Further, in assay [16], the activation was -29.2%.

Turning to `Cc1cc(O)c(C(C)(C)C)cc1C(C)(C)C`, the Potency in assay [1] is 43.6 µM (active); in [2] it was 10.9 µM (active); in assay [3] it was 6.86 µM (active); in [4], 13.7 µM (active); in assay [5], 21.9 µM (active); in assay [9], 54.5 µM (active). Besides, the Potency was 24.3 µM (active) in assay [10], 21.7 µM (active) in assay [12], 17.4 µM (active) in [14] and 54.5 µM (active) with Aromatase (Homo sapiens). The Potency result in [7], in [18] and in assay [11] was “inactive” in each case.

Take `CC(C)(C)C(=O)OCOC(=O)C1N2C(=O)CC2S(=O)(=O)C1(C)C` (stereo not drawn): the Potency entry in [1], in assay [2], in assay [3], in assay [4], in assay [5] and in assay [19] was “inactive” each time. Besides, the Potency result in assay [7], in [8], in assay [9], in assay [10], in assay [12] and in [18] was “inactive” throughout. For the same compound, the Potency entry (in [14]; in [15]; in [17]; in assay [11]; in the assay with Aromatase (Homo sapiens)) was “inactive” each time. In addition, the results for the Potency in assay [6] and in [13] were 6.74 µM (active) and 3.38 µM [inconclusive] (active), respectively. Also, the activation in [16] is -1.04%.

For the compound `CCCCCCCCCCCCCCCC(=O)OC[C@H](O)[C@H]1OC(=O)C(O)=C1O`, the Potency result in [1], in assay [2], in [3], in assay [4], in [5] and in [6] was “inactive” in each case. Moreover, the Potency result in [19], in [7], in assay [9], in assay [10], in [12] and in assay [18] was “inactive” each time. Moreover, the Potency result (in assay [13]; in assay [14]; in [15]; in assay [17]; in assay [11]; with Aromatase (Homo sapiens)) was “inactive” throughout. Moreover, the activation in [16] was 0.436% and 6.85%.
